In the library only some 2.2% were active in any assay of this set; here they are far more common.
ADAM10 inh: inhibits human ADAM10; O14672; recombinant ADAM10, EDANS/DABCYL FRET peptide cleavage, 3 h; inhibition, % at 7 µM; 370,000 compounds, 0.62% hits; AID 720582;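 active means inhibition above a per-campaign cutoff equal to the mean of compounds falling between control-based bounds plus 3 SD, cut at about 20% in these data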
Target sequence (O14672 214-748 limits assumed): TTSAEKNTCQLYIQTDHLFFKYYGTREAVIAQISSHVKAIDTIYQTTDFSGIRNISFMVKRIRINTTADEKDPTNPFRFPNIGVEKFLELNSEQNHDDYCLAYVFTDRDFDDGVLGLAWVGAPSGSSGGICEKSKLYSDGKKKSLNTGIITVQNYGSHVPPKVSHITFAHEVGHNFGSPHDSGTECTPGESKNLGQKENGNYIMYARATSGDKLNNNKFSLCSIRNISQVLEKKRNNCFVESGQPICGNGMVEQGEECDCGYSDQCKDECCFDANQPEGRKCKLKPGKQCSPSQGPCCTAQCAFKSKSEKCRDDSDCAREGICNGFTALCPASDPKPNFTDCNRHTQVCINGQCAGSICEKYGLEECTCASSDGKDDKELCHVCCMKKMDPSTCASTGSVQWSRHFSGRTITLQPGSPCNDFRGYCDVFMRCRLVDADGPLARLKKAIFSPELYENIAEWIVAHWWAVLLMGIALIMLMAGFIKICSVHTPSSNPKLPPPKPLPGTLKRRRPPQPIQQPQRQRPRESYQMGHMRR
NPR1 activator: GC-A (human) enzyme activation; P16066; HEK293 GC-A cells, cGMP TR-FRET, EC30 ANP; 0% at EC30 ANP, 100% saturating ANP; activation, % at 10 µM; 370,000 compounds, 0.14% hits; in the data active means activation above about 40%
GC-B act: GC-B (human) receptor activation. 370,000 compounds, 0.11% hits. activation, % at 10 µM. P20594. AID 1920062. HEK293-GC-B cells, CNP EC30, cGMP TR-FRET; 0% at EC30 CNP, 100% saturating CNP;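 active means activation at 10 µM reaching about 35% in either raw or pattern-adjusted values, limit read from the data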
ADAM17 inh: inhibits human ADAM17; P78536; recombinant ADAM17, EDANS/DABCYL FRET peptide cleavage; inhibition, % at 6.95 µM; 370,000 compounds, 0.83% hits; AID 720648;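 active means inhibition above the mean of compounds lying between control limits plus 3 SD, set per campaign, cut at about 8.5% in these data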
KLK7 zymogen act: activators of human kallikrein-7 zymogen; activation, % at 7 µM; P49862; purified proKLK7, EDANS-DABCYL substrate fluorescence; 100% is mature enzyme control, 0% vehicle; 370,000 compounds, 0.9% hits;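 active means activation above the mean of all tested compounds plus 3 SD, computed per campaign excluding outliers beyond control limits, cut at about 13% in these data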
ADAM10 confirm: confirmation of inhibitors of human ADAM10; inhibition, % at 6.95 µM; 2,100 compounds, 1% hits; shares compounds with ADAM10 inh; AID 743208; ADAM10 QFRET peptide cleavage, EDANS fluorescence;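 active means inhibition above about 20% chosen separately for each screening run, limit read from the data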
ADAM17 counter: inhibits human ADAM17 in ADAM10 exosite counter-screen; shares compounds with ADAM10 inh; ADAM17 QFRET peptide cleavage, EDANS fluorescence; inhibition, % at 6.95 µM; 2,100 compounds, 0.5% hits; AID 743214;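 active means mean triplicate inhibition above the solvent-only control wells' mean plus 3 SD, cut at about 12% in these data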
ADAM10 ctr: counter-screen for ADAM17 exosite inhibitors: inhibitors of human ADAM10; shares compounds with ADAM17 inh; inhibition, % at 6.95 µM; recombinant ADAM10, EDANS/DABCYL FRET peptide cleavage, 3 h; 2,900 compounds, 47% hits;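 active means mean inhibition over the triplicate runs exceeds the activity threshold set in the earlier primary screen, cut at about 20% in these data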
ADAM17 confirm: confirmation of inhibitors of human ADAM17; AID 743257; 2,900 compounds, 65% hits; recombinant ADAM17, EDANS/DABCYL QFRET peptide cleavage; inhibition, % at 6.95 µM; shares compounds with ADAM17 inh;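 active means mean inhibition across replicates above the hit cutoff set in the primary screen, cut at about 8.5% in these data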
Hits are given with their value; n = inactive; x = no result shown.

SMILES	ADAM10 inh	NPR1 activator	GC-B act	ADAM17 inh	KLK7 zymogen act	ADAM10 confirm	ADAM17 counter	ADAM10 ctr	ADAM17 confirm
Cc1ccc(Cn2nnc3c(=O)[nH]c(C4CCN(S(=O)(=O)c5cc(C)ccc5C)CC4)nc32)cc1	43	n	n	15	n	n	n	25	11
O=[N+]([O-])c1cccnc1N1CCC(c2cc(-c3ccc(Cl)cc3)n[nH]2)CC1	30	n	n	13	n	n	n	40	19
Cc1ccc(NC(=O)C2CCN(S(=O)(=O)c3ccc4c(c3)NC(=O)C(C)S4)CC2)cc1Cl (stereo not given)	24.4	n	n	9.4	n	n	n	46.8	23.7
C=C(C)COc1ccc(-c2n[nH]c(C)c2Oc2ccccc2OC)c(O)c1	26	n	n	12	n	n	n	41	20
Cc1ccc(NC(=O)Cc2ccc(Cl)c(Cl)c2)cc1S(=O)(=O)N(C)C	28.4	n	n	14.7	n	n	n	n	9.6
C[C@H](CO)N1C[C@H](C)[C@H](CN(C)S(=O)(=O)c2cn(C)cn2)Oc2ccc(NC(=O)Nc3ccc(C(F)(F)F)cc3)cc2CC1=O	n	n	n	n	n	x	x	x	x
CCOC(=O)Cn1cc(CN2C(C(=O)OC)CN(C3CCCC3)CCS2(=O)=O)nn1 (stereo not given)	n	n	n	n	n	x	x	x	x
C=CCC[C@@H](Cc1ccc(F)cc1)C(=O)OC[C@@H](Cc1c[nH]c2ccccc12)NC(=O)[C@H](CC=C)CC(=O)NCCO	n	n	n	n	n	x	x	x	x
COC(=O)C1=CN(c2cc(C)cc(C)c2)C=C(C(=O)OC)C1c1cccc(F)c1	n	n	n	n	n	x	x	x	x
CN1CCCN(C(=O)C2CCCN(C(=O)c3ccc4c(c3)NC(=O)CS4)C2)CC1 (stereo not given)	n	n	n	n	n	x	x	x	x
COC(=O)c1ccc(-c2nc(O)c(C)s2)cc1	n	n	n	n	n	x	x	x	x
CC(C)CN1C(=O)[C@@]2(CC(=O)N(C)C2c2ccccc2)c2cc(-n3cc(CCCC#N)nn3)ccc21 (stereo not given in full)	n	n	n	n	n	x	x	x	x
Cc1cc(C)cc(NS(=O)(=O)c2ccc(NC(=S)NC(=O)c3ccc(Br)o3)cc2)c1	21	x	x	11	n	n	n	29	14
NCCN1CCN(S(=O)(=O)c2ccc3c(c2)CCN3C(=O)C2CCC2)CC1	n	n	n	n	n	x	x	x	x
Cc1ccc(C(=O)N2CCN(C3c4cccc5cccc(c45)C3NS(=O)(=O)c3ccccc3)CC2)cc1 (stereo not given)	24	n	n	11	n	n	n	n	12
Cc1ccc(NS(=O)(=O)c2ccc(NC(=O)c3ccccc3C(=O)O)cc2)c(C)c1	n	n	n	n	n	x	x	x	x
CC1(C(=O)NCc2ccc(C(F)(F)F)cc2)CCN1Cc1ccccc1OC(F)F (stereo not given)	n	n	n	n	n	x	x	x	x
Cc1ccc(S(=O)(=O)n2ccc(-c3c(-c4ccc(Cl)cc4)noc3C)n2)cc1	n	n	n	n	n	x	x	x	x
CCc1nc2ccc(C(=O)Nc3cc(-c4ccccc4)ccc3OC)cn2c1N(C)Cc1nccs1	27	n	n	11	n	n	n	n	15
O=C1CC(=O)N(CCc2ccccc2)C(=O)N1CCc1ccccc1	24	n	n	13	n	n	n	25	9.9
CC(C)=C[C@H]1C[C@H](C)[C@H]2CC[C@H](C)c3c(O[C@@H]4OC[C@@H](O)[C@H](O)C4O)c(O)c(C)c1c32 (stereo not given in full)	30	n	n	21	n	n	n	n	9.1
CC(COc1ccccc1)CN1CCC(C(O)(c2ccccc2)c2ccccc2)CC1 (stereo not given)	n	n	n	n	n	x	x	x	x
Cc1ccc(C)c(Cn2nnc3c(=O)[nH]c(C4CCN(S(=O)(=O)c5ccc(S(=O)(=O)NC6CC6)cc5)CC4)nc32)c1	25	n	n	11	n	n	n	39	21

Assay outcomes from PubChem.
